# Tau fluor counter: counter-screen for tau fibril formation inhibitors. tau K18 P301L Alexa594 fluorescence, heparin fibrillization. Potency, µM (top dose mostly 57.7 µM), inactives show top-dose activity change, negative = decrease. 280,000 compounds, 0.93% hits; also: potency is read from the fitted curve at half-maximal effect; nearly all actives have a fitted effect of over 55% in size
#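 Human tau K18 P301L (15 uM unlabeled, 0.24 uM Alexa 594-labeled) in 100 mM sodium acetate pH 7 with 20 uM heparin, 6 hr at 37 C. ThT 30 uM added, 1 hr ambient; Alexa 594 FP and total fluorescence read at 555/632 nm.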
# G9a block: blocks human histone lysine methyltransferase G9a; 350,000 compounds, 8.8% hits; G9a H3K9 monomethylation, AlphaScreen, 2 h; Q96KQ7; Potency, µM (top dose mostly 102 µM), for inactives: at the highest dose activity, negative = inhibition, usual class: inhibitors; AID 504332; also: potency is read from the fitted curve at half-maximal effect; nearly all actives have a fitted effect of over 75% in size
# Target sequence (Q96KQ7 913-1193 limits assumed): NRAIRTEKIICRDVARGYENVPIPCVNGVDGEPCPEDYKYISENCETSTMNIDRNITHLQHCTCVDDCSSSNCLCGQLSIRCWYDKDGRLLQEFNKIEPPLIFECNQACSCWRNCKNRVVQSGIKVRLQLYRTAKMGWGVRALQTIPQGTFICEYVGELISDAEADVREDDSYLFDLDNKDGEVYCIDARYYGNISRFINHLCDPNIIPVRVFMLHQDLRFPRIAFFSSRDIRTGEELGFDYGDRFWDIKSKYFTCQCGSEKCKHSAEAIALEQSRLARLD
#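 Step 1: enzyme (final 20 nM) with compound, 15 min RT. Step 2: substrate peptide 500 nM and SAM 20 uM, 2 h RT. Step 3: anti-H3K9me1 antibody and AlphaScreen beads, 10 min, then plate read.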
# Sfp inh: inhibitors of Bacillus subtilis Sfp phosphopantetheinyl transferase; Biochemical Sfp PPTase activity, qHTS; AID 1490; 310,000 compounds, 3.5% hits; Potency, µM, for inactives: largest response in the series, negative = inhibition, most hits filed as inhibitors; Q9F4F7;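 also: the enzyme is Sfp with the accession as filed and its product quenches rhodamine fluorescence; potency is read from the fitted curve at half-maximal effect; 0% = enzyme reaction without inhibitor and -100% = no enzyme wells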
#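 Buffer: 50 mM Hepes-Na pH 7.6, 10 mM MgCl2, 0.01% Nonidet P-40, 0.01% BSA. Enzyme 15 nM, pre-exposed to compound 15 min; substrates then added and fluorescence change tracked over 30 min.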
# Tau FP inhib: inhibitors of human tau fibril formation. P10636. K18 P301L tau heparin fibrillization, Alexa594 FP, 6 h. Potency, µM (doses to about 57.7 µM), for the others: at the highest dose activity, negative = inhibition, usual class: inhibitors. 280,000 compounds, 0.39% hits. AID 1468; also: potency is read from the fitted curve at half-maximal effect; nearly all actives have a fitted effect of over 55% in size
# Target sequence (P10636 561-689 P618L limits assumed): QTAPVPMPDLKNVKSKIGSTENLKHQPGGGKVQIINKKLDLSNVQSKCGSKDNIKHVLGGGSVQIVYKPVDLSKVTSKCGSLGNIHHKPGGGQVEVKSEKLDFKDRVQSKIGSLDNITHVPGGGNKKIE
#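 FP of Alexa 594-tau after heparin (20 uM) induction. Substrate: human K18 P301L, 15 uM unlabeled, 0.24 uM labeled. Buffer 100 mM sodium acetate pH 7. 6 hr, 37 C.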
# FBPA coupling cs: counter-screen for Giardia aldolase inhibitors: coupling enzyme system; activity change, negative = inhibition, % at 58.2 µM, hits read low; 290,000 compounds, 0.67% hits; coupling enzyme system counterscreen, AmpLite Red fluorescence; in the data active = activity change below about -30%
#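 Activity here indicates interference with the coupling reaction, not aldolase inhibition. Compounds at 57.5 uM final met coupling enzymes for 10 min at RT; substrate and AmpLite Red detection followed, with a 525/598 nm fluorescence read after 20 min.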
# Tau ThT inhib: tau fibrillization inhibition (ThT binding). recombinant tau K18 P301L, heparin-induced fibrillization, ThT fluorescence. AID 1460. P10636. Potency, µM (series often up to 57.4 µM), inactives show top-dose activity, negative = inhibition, most hits filed as inhibitors. 270,000 compounds, 2.1% hits; also: potency is read from the fitted curve at half-maximal effect; nearly all actives have a fitted effect of over 55% in size
#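 Fibril formation assay: tau K18 P301L at 15 uM with trace Alexa 594 label, heparin inducer 20 uM, pH 7 sodium acetate buffer, 37 C for 6 hr; endpoint ThT signal.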
# * = called active by the depositor; ? = inconclusive; / = no result shown; [ ] = dose if it differs, or a comment. Rows were chosen to be rich in hits. Some 11% of all compounds tested hit in one or more screens of this group. Unless noted, calls follow the shape of the dose curve; as a rule, active = well fitted curve in the direction sought with a large enough effect; inconclusive = small, poorly fitted or top-dose-only effect, or another doubt; inactive = no such curve, though single readings can be large; an effect the other way counts as inactive or inconclusive. Unless noted, % is scaled to controls: 0 for no effect and ±100 for the full control effect.
SMILES,Tau fluor counter,G9a block,Sfp inh,Tau FP inhib,FBPA coupling cs,Tau ThT inhib
COc1cc(/C=N/NP(=S)(c2ccccc2)c2ccccc2)ccc1O,14.1µM*[quencher],44.7µM*,-24.1%,11.3%,2.6,?
NC(=S)N/N=C/c1coc2ccccc2c1=O,-8.0%,20.3%[59 µM],6.3%,-6.1%,-4.0,?
Cn1c2c(c3ccccc31)CCNCC2,0.1%,/,2.7%,6.8%,1.9,-7.3%
CSc1nc(N)c(N=Nc2ccc([As](=O)(O)O)cc2)c(=O)[nH]1,?,8.91µM*,2.82µM*,-8.5%,1.4,20µM*
Nc1ccc2ccc3cccc[n+]3c2c1,/,35.5µM*,-25.9%,/,-7.0,/
CN(CC(=O)O)C(=O)[C@H](Cc1ccccc1)NC(=O)[C@@H](CCCN=C(N)N)NC(=O)[C@@H](N)Cc1ccc(O)cc1,/,/,8.0%,/,3.5,/
N#Cc1cccc(NC(=O)c2sc3nc4c(cc3c2N)N2CCC4CC2)c1,?,1.0%[59 µM],/,8.3%,/,?
CN1CCc2cc(O)c(O)cc2C1Cc1ccc(O)c(O)c1 (configuration not stated),/,/,?,/,-9.1,/
Clc1ccc(C2CC3CCC2N3)cn1 (configuration not stated),-7.2%,41.4%[59 µM],-11.1%,3.3%,-0.4,-4.3%
O=C(Cc1ccccc1)N1CCN(C2CCCC2)CC1,6.3%,-30.6%[2.33 µM],89.1µM*,6.4%,-2.1,6.7%
CCCCn1c(C)c(C(=O)OCC)c2c(CN3CCOCC3)c(O)ccc21,-18.5%,?,-21.4%,16.8%,-1.2,?
O=c1[nH]c(=O)n(Cc2ccc(F)cc2)c(O)c1C=NCCCO,4.4%,25.8%[59 µM],11.3%,10.4%,3.4,-0.9%
Cc1cc(/C=C2/C(=O)NC(=O)N(C)C2=O)c(C)n1-c1ccccc1,0.4%,?,-0.2%,-5.8%,1.6,-11.9%
Cc1ccc(-c2nn(Cc3ccccc3)cc2C=O)cc1,-5.8%,23.1%[59 µM],3.7%,2.0%,4.5,-1.3%
C[C@@H]1OC(=O)[C@H]2C[C@H]3CCCC[C@@H]3[C@@H](/C=C/[C@H]3CCC[C@H](C)N3C)[C@@H]12,-8.0%,25.2%[59 µM],29.0%,-3.2%,/,-3.9%
CCOC(=O)C(NC(C)=O)C(OC(C)=O)c1cccc(N(CCCl)CCCl)c1 (configuration not stated),11.4%,14.1µM*,2.2%,12.0%,2.3,12.9%
COCc1cc(C)c(C#N)c(=S)[nH]1,-5.3%,/,10µM*,-3.3%,-2.6,-12.7%
CCc1ccc(N2NC(=O)/C(=C/C=C/c3ccco3)C2=O)cc1,10µM*[quencher],8.91µM*,3.7%,?,2.7,8.91µM*
CCOC(=O)c1c(C)n(Cc2ccc(F)cc2)c2ccc(O)cc12,?,-17.6%[12.7 µM],22.4µM*,20.6%,0.8,-15.3%
O=C(C[N+]12CCC(CC1)C(CO)C2)c1ccc([N+](=O)[O-])cc1 (configuration not stated),-16.2%,35.5µM*,5.4%,-2.6%,-0.1,-17.7%
COc1ccc2c(c1)NP(=S)(Oc1ccccc1)N2 (configuration not stated),?,7.08µM*,31.6µM*,?,-4.4,8.91µM*
N#CC(C#N)=NNc1ccc(OC(F)(F)F)cc1,?,10µM*,?,?,12.0,7.94µM*
Cn1cc(C=C2C(=O)NC(=O)NC2=O)c2ccccc21,/,-24.4%,-28.0%,/,-0.9,/
Fc1ccc(C(OCCN2CCCC2)c2ccc(Br)cc2)cc1 (configuration not stated),-11.7%,-9.0%[59 µM],39.8µM*,1.9%,1.7,-8.6%
COc1ccc(CCNCc2ccncc2)cc1OC,-1.7%,2.51µM*,44.7µM*,1.2%,-3.6,-1.8%
C[C@@H](N)[C@@H](O)c1ccc(O)c(O)c1,?,2µM*,56.2µM*,?,/,3.98µM*
CN(C)CCN(C)CCc1ccc(Cl)c(Cl)c1,-0.3%,-2.0%[59 µM],16.2%,?,3.1,-4.0%
